In the library only some 2.7% were active in any assay of this set; here they are far more common.
Shn3 inh set2: reduces Shn3 3'UTR luciferase signal in osteoblasts; Clone20 osteoblast Shn3 3'UTR firefly luciferase, 24 h; inhibition, % at 12.5 µM; 360,000 compounds, 0.52% hits; AID 588674;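 active = mean inhibition of at least 75% with every replicate also reaching 75%; inconclusive = mean inhibition at least 75% but some replicate below; inactive = mean inhibition below 75%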;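 also: 0% = median of neutral control wells and 100% = pilot-screen positive control compound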
CF NFkB inh: inhibitors of cystic fibrosis induced NF-kB; inhibition, % at 5 µM; 360,000 compounds, 0.86% hits; KKLEB NF-kB-GFP reporter, PAF-induced, GFP fluorescence overnight;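 active = at least 50% inhibition at 5 µM, scaled per plate between neutral and stimulator controls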;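 also: PAF is a Pseudomonas aeruginosa culture filtrate used as stimulus; plate controls were PAF-stimulated DMSO wells for no effect and unstimulated DMSO wells for full effect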
HIF-2a inh: HIF-2a inhibition | 786-0 RCC cells HIF-2a reporter, luciferase luminescence, overnight | inhibition, % at 18.8 µM | 360,000 compounds, 0.72% hits;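 active = inhibition of the luminescence signal of 40% or more relative to plate controls, in a single-dose primary screen at 18.75 µM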
MITF TRPM1 inh: reduces MITF-dependent TRPM1 promoter luciferase signal. inhibition, % at 12.5 µM. 330,000 compounds, 0.83% hits. AID 488899. SK-MEL-5 TRPM1 promoter luciferase, 24 h;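 active = mean inhibition across replicates of 60% or more, whatever share of single replicates reaches that level; inconclusive = some that reach 60%, reason not given; inactive = mean inhibition across replicates below 60%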
Peg3 prom inh-1: Peg3 promoter activity inhibition. HeLa PEG-Prom luciferase reporter, luminescence, overnight. inhibition, % at 20 µM. 360,000 compounds, 1.7% hits. AID 588405;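 active = inhibition of at least 50% at 20 µM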
KKLEB cytotox: counter-screen for CF NF-kB inhibitors: cytotoxicity; KKLEB CF airway cells viability, ATPlite luminescence, overnight; stronger effect = lower value; cells stimulated with P. aeruginosa culture filtrate; activity change (cytotoxicity), % at 5 µM; 360,000 compounds, 0.36% hits;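 active = corrected activity change at or below -50% at 5 µM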
Peg3 prom inh-2: confirmation of Peg3 promoter inhibitors. shares compounds with Peg3 prom inh-1. HeLa PEG-Prom luciferase reporter, luminescence, overnight. inhibition, % at 20 µM. 1,300 compounds, 84% hits. AID 602417;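 active = at 20 µM dose, 40% or more inhibition averaged across four replicates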
Numbers without * were called inactive; ? = inconclusive; / = not tested or not shown.

SMILES	Shn3 inh set2	CF NFkB inh	HIF-2a inh	MITF TRPM1 inh	Peg3 prom inh-1	KKLEB cytotox	Peg3 prom inh-2
CC1(C(=O)NCc2cccc3ccccc23)CCN1C(=O)Cc1ccc(-c2ccccc2)cc1 (stereo unspecified)	33.8	-19.2	-0.6	/	53.3*	-11.0	51.4*
COc1ccc(CN(C)C(=O)c2cc(-c3ccccc3)nc3ccc(C)cc23)c(OC)c1OC	9.1	22.6	-4.5	-1.7	58.8*	-12.3	59.5*
C[C@@H]1ON(C)[C@H]2C[C@H]3c4[nH]c5ccc(-c6ccc7c(c6)OCO7)cc5c4CCN3C[C@@H]12	-34.6	-0.2	-105.0	/	-53.1	6.3	/
COC(=O)c1ccc(Nc2cc(C)nc3ccc(C)cc23)cc1	7.5	-9.0	18.8	75.8*	55.5*	-7.3	89.4*
NC(Cc1ccc(F)cc1)c1csc(Nc2cc(Oc3ccccc3)ncn2)n1 (stereo unspecified)	-22.6	-6.9	6.4	/	79.2*	-11.6	82.8*
COc1ccccc1-c1csc(C(C)(O)c2ccccc2)n1 (stereo unspecified)	-17.2	22.6	1.9	/	0.2	-9.2	/
O=S(=O)(/N=C(/Sc1ccccc1)c1ccccc1)c1ccccc1	-36.5	-6.2	22.4	?	59.8*	-4.7	75.4*
N/C(=N\OC(=O)c1ccc(Cl)cc1)c1ccccn1	28.7	-9.4	-3.5	-18.2	78.3*	-23.3	-6.0
O=C(CSC1=NS(=O)(=O)c2cc(F)ccc2N1)Nc1ccccc1	-28.7	15.1	5.9	-3.7	6.5	-1.3	/
CN(CC(=O)Nc1ccc(F)c(F)c1F)C(=O)c1cc(-c2ccncc2)nc2ccccc12	9.0	-2.0	21.6	13.7	7.0	-3.7	/
CC(=O)c1sc2c(c1OC(=O)c1ccc(Cl)cc1Cl)c(=O)n(-c1ccccc1)c(=S)n2-c1ccccc1	-8.8	53.9*	37.2	63.1*	79.6*	-16.8	58.6*
COc1ccc(-c2cc3ccccc3n2CC(O)CN2CCCCC2)cc1 (stereo unspecified)	-28.4	5.1	1.1	-13.2	3.4	6.7	/
CC(CNC(=O)CC[C@H]1O[C@@H](n2cnc3c(NC(=O)c4ccccc4)ncnc32)[C@H](O)[C@@H]1O)c1ccccc1 (stereo partly specified)	-20.7	-17.9	-7.6	/	-6.1	0.6	/
COC(=O)C(NC(=O)c1ccccc1)c1ccccc1 (stereo unspecified)	3.8	0.1	2.1	-2.1	1.6	-3.9	/
O=c1c2cc([N+](=O)[O-])ccc2sn1-c1ccccc1	-44.6	-14.0	-239.7	/	-164.5	4.3	/
O=C(CCCN1C(=O)/C(=C/c2ccccc2Cl)SC1=S)NNC(=O)c1ccccc1Cl	11.0	7.8	92.7*	40.5	60.0*	3.0	67.9*
O=C(Nc1cccc(-c2ccc(N3CCCCC3)nn2)c1)c1ccc(Br)o1	-35.1	12.2	-168.4	-42.8	-97.9	-40.1	/
COc1ccccc1CN(C)C(=O)c1cc(-c2cccs2)nc2ccccc12	10.9	-9.7	9.3	5.6	69.0*	-3.9	81.2*
CC1CCCC(C)N1C(=C(Cl)Cl)C(=C1SCCS1)[N+](=O)[O-] (stereo unspecified)	39.1	25.5	30.2	-19.9	70.9*	-27.5	59.0*
Cc1nc(N2CCN(c3ccccc3O)CC2)c2c(-c3ccccc3)csc2n1	21.4	45.3	12.2	18.0	66.0*	25.7	65.8*
CCCCN(C)CCNC(=O)c1cc(-c2cccnc2)nc2ccc(S(=O)(=O)N3CCC(C)CC3)cc12	-14.3	14.1	24.7	11.6	96.3*	-4.7	74.3*
CC(c1nccs1)N(C)C(=O)CCc1nnc(-c2ccc(-c3ccccc3)cc2)o1 (stereo unspecified)	3.8	-5.4	10.4	-0.3	-72.3	-7.6	/
Nc1nnc2cc(Cl)ccc2n1	1.5	17.0	3.3	2.8	-18.8	-1.1	/
COc1ccc(CC(N)c2csc(Nc3cccc(OC)n3)n2)cc1 (stereo unspecified)	-1.9	-8.6	22.7	/	69.5*	3.1	96.5*
C=CCn1nc([N+](=O)[O-])nc1Sc1cccc2cccnc12	88.9*	-6.5	-8.6	43.8	53.6*	7.3	25.6
SMILES	Shn3 inh set2	CF NFkB inh	HIF-2a inh	MITF TRPM1 inh	Peg3 prom inh-1	KKLEB cytotox	Peg3 prom inh-2
Cc1cc(C)c2sc(N(CCCN(C)C)C(=O)c3ccc(S(=O)(=O)N(C)Cc4ccccc4)cc3)nc2c1	5.1	7.9	15.4	56.7	97.1*	-10.6	98.3*
CC1CCN(C(=O)C2CCC(CNS(=O)(=O)c3ccc4c(c3)C(C)(C)C(=O)N4C)CC2)CC1 (stereo unspecified)	7.8	-2.2	1.4	/	-7.6	-3.3	/
CCn1c(/C=C2\C(=O)Nc3ccccc32)nc2ccccc2c1=O	-10.4	9.4	12.2	16.2	51.8*	-16.8	35.0
COc1ccccc1-c1csc(NC(=O)c2cc(-c3cccs3)nc3ccccc23)n1	4.6	16.4	12.9	6.1	8.9	1.7	/
CCc1nc2ccc(C(=O)Nc3cccc(OCC(=O)N(C)C)c3)cn2c1N(C=O)Cc1ccc(OC)cc1	0.4	0.7	9.0	/	3.2	15.1	/
Fc1c(F)c(F)c(/C=N/NC(=S)Nc2cccnc2)c(F)c1F	6.3	37.3	19.6	5.1	101.0*	-16.7	43.7*
COc1ccc(-c2cc(=O)oc3c(C)c(OCC(=O)N(C)C)ccc23)cc1	1.7	-28.5	25.5	-5.4	20.8	5.0	/
COc1cc2nc(N(CCCN(C)C)C(=O)c3ccc(C(=O)c4ccccc4)cc3)sc2cc1OC	-5.5	6.0	3.9	2.6	-25.1	-8.8	/
CCCCCCCCN1C(=O)[C@H](CC(=O)NCc2ccccc2)C[C@@]2(C(=O)OC)CCCCC=C12	/	/	-0.6	/	/	/	/
COc1cc(/C=C/[N+](=O)[O-])ccc1OC(=O)/C=C/c1ccc(F)cc1	56.4	-30.0	7.6	23.9	103.2*	-4.5	51.8*
CCc1ccc2c(c1)Sc1ccccc1CC2N1CCN(C)CC1 (stereo unspecified)	-4.0	10.4	9.2	10.1	55.2*	-16.3	77.5*
CC1=C(CC[C@@H](C)CO)OC2CC3C4CCC5CC(O)CCC5(C)C4CC(=O)C3(C)C12 (stereo partly specified)	19.1	-6.6	-30.8	/	64.9*	-16.8	58.1*
Cc1onc(-c2ccccc2)c1C(=O)N1CCC(C)(C(=O)NS(=O)(=O)C2CC2)C1 (stereo unspecified)	-14.3	-1.5	6.5	/	6.3	11.7	/
O=C1N=C(N2CCOCC2)S/C1=C\c1ccc(-c2ccccc2Cl)o1	-3.8	-6.2	-7.6	-8.9	55.0*	3.8	18.0
CN=c1scc(-c2cccs2)n1/N=C/c1ccccc1O	89.8*	-9.6	90.1*	86.9*	90.9*	-69.3*	94.7*
